Test results as given in PubChem BioAssay AID602393 (Broad Institute, 2012).
In all, about 350,000 compounds went through this assay and about 7,000 (2%) were called active. Rule as the data show it: active = activation above about 40%; inconclusive = no clear call, values can overlap the other calls; inactive = below that. The list comes from a sample in which actives are over-represented; it also holds similar structures and randomly drawn compounds.

Experiment: Bmi1 luciferase reporter increase in mESCs, primary screen, esBAF inhibitor project, mouse ES cells, Bmi1 luciferase knock-in, single point (AID 602393);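 also: 0% = median of the plate's neutral control wells and 100% = double that signal; a rise in the Bmi1 reporter signal indicates esBAF inhibition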
Conditions: 24 h, at 12.5 µM, stronger effect = higher value, 100% = twice the neutral-well signal

Reporter increase, inactive:
COc1ccc(CN(C)C[C@H]2OCCCC[C@@H](C)Oc3ccc(NS(C)(=O)=O)cc3C(=O)N([C@@H](C)CO)C[C@H]2C)cc1 -3.35%
CC(C)c1cccc(-c2csc(C(O)c3ccccc3)n2)c1 (stereo not drawn) 38.6%
NS(=O)(=O)c1ccc2nc(NC(=O)C3=COCCO3)sc2c1 -2.59%
O=C(Cc1c(F)cccc1Cl)N1CCN(C(=O)c2ccco2)CC1 3.68%
NNC(=O)C1CCCn2c1nc1sc3c(c1c2=O)CCCC3 (stereo not drawn) 2.26%
C[C@@H]1CCCCO[C@@H](CN(C)C(=O)NC2CCCCC2)[C@H](C)CN([C@@H](C)CO)C(=O)c2cc(NC(=O)Nc3ccc(F)cc3)ccc2O1 3.77%
CN1c2ccc(C#Cc3ccccc3F)cc2[C@@H]2[C@@H](CCN2C(=O)Cc2cccnc2)[C@H]1CO 1.33%
O=C(C[C@H]1CC[C@@H](NC(=O)c2ccncc2)[C@@H](CO)O1)Nc1ccccc1 -0.301%
CC(C)(C)NC(=O)c1cc(NC(=O)c2ccco2)cc(NC(=O)c2ccco2)c1 -7.07%
CO[C@@H]1CN(C)C(=O)c2ccc(NS(=O)(=O)c3ccc(C)cc3)cc2OC[C@@H](C)N(Cc2nccs2)C[C@H]1C -3.84%
CCCN1C[C@H](C)[C@@H](OC)CN(C)C(=O)c2ccc(NC(=O)C3CCOCC3)cc2OC[C@H]1C -2.07%
C[C@@H]1CCCCO[C@@H](CN(C)C(=O)NC2CCCCC2)[C@H](C)CN([C@H](C)CO)C(=O)c2cc(NC(=O)c3ccccc3)ccc2O1 8.88%
COc1cccc(-c2cn(CC[C@@H]3CC[C@@H](NC(C)=O)[C@@H](CO)O3)nn2)c1 -4.15%
CNC(=O)c1csc(-c2ccccc2)n1 13.5%
CCCNC(=O)N1C[C@@H](O)COC[C@H]2O[C@H](CC(=O)N3CCC(Cc4ccccc4)CC3)CC[C@@H]21 8.61%
Cc1nnc(NC(=O)c2ccc3nccnc3c2)s1 16.2%
CO[C@H]1CN(C)C(=O)c2cc(NC(C)=O)ccc2OC[C@H](C)N(C(=O)C2CC2)C[C@H]1C -2.16%
Cc1noc(C)c1S(=O)(=O)Nc1ccc2c(c1)CC(=O)N([C@@H](C)CO)C[C@@H](C)[C@H](CN(C)S(=O)(=O)c1cccs1)O2 -4.75%
C[C@@H](NC(=O)C[C@H]1CC[C@H](NS(=O)(=O)c2cccc(F)c2)[C@H](CO)O1)c1ccccc1 -2.73%
O=C(CN1CCCSc2ccccc21)N1CCN(S(=O)(=O)c2ccccc2)CC1 3.15%
C/C=C/c1ccc([C@H]2[C@@H](CO)N(C(C)=O)[C@H]2CNC(=O)c2ccncc2)cc1 2.82%
CCC(=O)Nc1ccc2c(c1)OC[C@@H](C)N(Cc1ccccc1OC)C[C@H](C)[C@H](OC)CN(C)C2=O -1.32%
Cc1cccc(NC(=O)COc2ccc(Br)cc2C)n1 35.7%
Cc1ccc(CNC(=O)C(=O)c2cn(CC(=O)N3CCOCC3)c3ccccc23)cc1 20.4%
CCCNC(=O)C[C@H]1CC[C@H]2[C@@H](COC[C@H](O)CN2C(=O)CC)O1 5.31%
O=C(N/N=C/c1cccc(Br)c1)c1ccc(N2CCCC2=O)cc1 7.79%
CO[C@H]1CN(C)C(=O)c2cc(NC(=O)c3cc(C)on3)ccc2OC[C@@H](C)N(C(C)=O)C[C@H]1C -1.52%
COCC(=O)N1C[C@H](C)[C@@H](OC)CN(C)C(=O)c2cc(NC(=O)c3ccc(OC)cc3)ccc2OC[C@H]1C -1.57%
C[C@@H]1CN([C@H](C)CO)C(=O)c2cc(-c3ccc(F)cc3)cnc2O[C@@H]1CN(C)C(=O)C1CCC1 -5.57%
CN(C)CC(=O)Nc1ccc2c(c1)[C@@H]1C[C@H](CC(=O)NCc3ccc(-c4ccccc4)cc3)O[C@@H](CO)[C@@H]1O2 16%
O=C(Nc1cccc2ccccc12)NC1CC1 -6.94%
COc1ccc(NC(=O)N(C)C[C@@H]2Oc3ccc(NC(=O)CCN4CCOCC4)cc3C(=O)N([C@@H](C)CO)C[C@H]2C)cc1 2.67%
CN1CCc2ccccc2C1Cc1ccccc1NC(=O)c1sc2ccccc2c1Cl (stereo not drawn) 51%
C[C@@H]1CN([C@@H](C)CO)C(=O)Cc2cc(NC(=O)CCN3CCOCC3)ccc2O[C@@H]1CN(C)C(=O)Nc1cccc2ccccc12 -0.153%
O=C(O)c1cc([N+](=O)[O-])c(Nc2cccc3ccccc23)c([N+](=O)[O-])c1 15.6%
CCOC(=O)c1c(C)[nH]c(C(=O)OCC(=O)c2ccc(OC)cc2OC)c1C 6.18%
COc1cccc(NC(=O)CSc2nnc(Cc3ccc(OC)c(OC)c3)o2)c1 -6.14%
CCCNC(=O)C[C@H]1C[C@@H]2c3cc(NC(=O)C4CCOCC4)ccc3O[C@@H]2[C@H](CO)O1 -3.13%
Cc1ccn2c(=O)nc(SCC(=O)NCc3ccc(F)cc3)nc2c1 -3.54%
O=[N+]([O-])c1ccc(N2CCOCC2)cc1 6.61%
CN(C(=O)CSc1nnnn1-c1ccccc1)C1CCCCC1 22.5%
CO[C@@H](CN(C)C(=O)c1cnccn1)[C@@H](C)CN([C@@H](C)CO)S(=O)(=O)c1ccc(Cl)cc1 0.654%
CC(C)Cc1nnc(NC(=O)CCNC(=O)c2ccccc2Cl)s1 -1.82%
COCC(=O)Nc1ccc2c(c1)[C@H]1C[C@H](CC(=O)NCc3ccccn3)O[C@H](CO)[C@H]1O2 0.452%
O=C(COC(=O)c1ccc2c(c1)OCCO2)NCc1ccccc1Cl -1.54%
COc1ccc2c(Cl)c(C(=O)NCc3ccco3)sc2c1 35.4%
CCCn1c(C)cc(/C=C(\C#N)C(=O)OCC(=O)N(C)c2c(N)n(Cc3ccccc3)c(=O)[nH]c2=O)c1C 9.72%
CNC[C@@H]1Oc2cc(-c3ccccc3OC)ccc2S(=O)(=O)N([C@H](C)CO)C[C@H]1C -6.68%
O=C(COC(=O)c1ccc(F)cc1)Nc1ccc2c(c1)OCO2 1.17%
Cc1noc(C)c1S(=O)(=O)Nc1ccc2c(c1)C(=O)N([C@H](C)CO)C[C@@H](C)[C@@H](CN(C)S(=O)(=O)c1ccc(Cl)cc1)O2 6.53%
Cc1ccc(N2CCN(/N=C/c3cccs3)CC2)cc1 13.6%
C[C@@H]1CN([C@H](C)CO)C(=O)CCCn2cc(nn2)CO[C@@H]1CN(C)C(=O)c1ccc2ccn(C)c2c1 -1.71%
O=C(CCCOc1ccccc1)NNC(=O)c1ccc(Cl)cc1 -5.87%
CC=Cc1ccc2n(c1=O)C[C@@H]1[C@@H](CO)[C@H](C(=O)NCCCN3CCOCC3)[C@H]2N1Cc1cocn1 (mixture of isomers) -2.98%
O=C(C[C@H]1CC[C@H]2[C@@H](COC[C@@H](O)CN2C(=O)c2ccc3c(c2)OCO3)O1)NC1Cc2ccccc2C1 -0.266%
COCC(=O)Nc1ccc2c(c1)OC[C@H](C)N(Cc1ccccc1OC)C[C@@H](C)[C@@H](OC)CN(C)C2=O 0.256%
CC(C)NC(=O)COCc1cc(-c2ccc3c(c2)OCO3)on1 16.1%
Cc1c(C(=O)OCC(=O)N2CCCC2=O)oc2ccccc12 18.9%
CCc1nc(N2CCN(C(C)=O)CC2)c2c3c(sc2n1)CCCC3 -4.58%
Cc1ccc(NC(=O)c2ccc(Oc3ncccn3)cc2)cc1 34%
COC(=O)c1c(C)[nH]c(C(=O)NCCc2ccc(S(N)(=O)=O)cc2)c1C -4.52%
FC(F)(F)Oc1ccc(NC(=S)NCc2ccccc2)cc1 -1.5%
C[C@@H]1CN([C@H](C)CO)C(=O)c2cc(NC(=O)CCCN(C)C)ccc2O[C@@H](C)CCCCO[C@@H]1CN(C)Cc1ccncc1 1.15%
Cc1cccc(-c2nc3ccc(C(=O)NCCN4CCN(C)CC4)cc3nc2-c2cccc(C)c2)c1 -7.08%

Reporter increase, active:
C[C@H](CO)N1C[C@H](C)[C@H](CN(C)C(=O)NC2CCCCC2)OCCCC[C@H](C)Oc2ccc(NC(=O)Nc3ccc4c(c3)OCO4)cc2C1=O 55.8%
Cc1cc(OCc2cc(C(=O)NCc3cc(C(C)C)no3)no2)cc(C)c1Cl 81.9%
Fc1cccc(Cc2c(-c3cccc(Cl)c3)nc3ccc(Br)cn23)c1 57.3%
CC(C)c1ccc(NC(=O)Cn2ncc3ccccc32)cc1 61.7%
O=C(c1cc(-c2ccc(Cl)cc2)on1)N1CCN(c2ccccc2)CC1 60.8%
O=C(NCc1ccco1)c1sc2cccc(F)c2c1Cl 44%
Clc1cccc(Cl)c1Cn1nnc(-c2cccs2)n1 69.1%
O=C(O)CC1=C(Nc2ccccc2)C(=O)N(c2ccccc2)C1c1ccc(Cl)cc1 (stereo not drawn) 49.1%
Cc1ccc2nc(N3CCN(C(=O)c4ccco4)CC3)sc2c1 54.6%
COc1ccc(-c2csc(Nc3ccc(O)cc3)n2)cc1 78.7%
Cc1ccc2nc(N3C(=O)C(O)=C(C(=O)c4ccco4)C3c3cccc(O)c3)sc2c1 (stereo not drawn) 43.5%
CC(=O)Nc1ccc(NC(=O)CN2CCCC(C)C2)c(Cl)c1 (stereo not drawn) 49.7%
Cc1ccc2nc(/C(C#N)=C\c3ccc(OC(=O)c4cccs4)cc3)[nH]c2c1 113%
Cc1ccsc1/C=C1\SC(N2CCOCC2)=NC1=O 57.3%
